An excerpt weighted towards active compounds, which were near 5.2% of everything screened.
mIDH1 inhibitor = human IDH1 R132H inhibition; O75874; IDH1-R132H enzyme, NADPH consumption, diaphorase/resazurin fluorescence; Potency, µM (titrated, usually from 76.6 µM), without a hit: at the highest dose activity change, negative = inhibition, actives largely listed as inhibitors; actives 0.093% (n = 390,000); AID 602179; note: nearly all actives have a fitted effect of over 65% in size
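IDH1-R132H (0.5 ug/mL dispensed) in pH 7.5 Tris buffer was preincubated 30 min with compound, then given a substrate mix of 0.016 mM NADPH and 2 mM alpha-KG for 80 min at room temperature; remaining NADPH was read by diaphorase/resazurin fluorescence.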
Sfp PPTase inh = blocks B. subtilis Sfp PPTase activity. AID 1490. Potency, µM, without a hit: largest response in the series, negative = inhibition, most hits filed as inhibitors. Biochemical Sfp PPTase activity, qHTS. actives 3.5% (n = 310,000);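 note: the enzyme is Sfp with the accession as filed and its product quenches rhodamine fluorescence; 0% = enzyme reaction without inhibitor and -100% = no enzyme wells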
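Fluorescence-quenching assay with 15 nM Sfp, 5 uM rhodamine-CoA and 12.5 uM BHQ-2-labelled ybbR peptide in pH 7.6 Hepes/MgCl2 buffer. Enzyme was pre-incubated with compound for 15 min at room temperature. Rate was taken from the 30-min fluorescence change (525/598 nm).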
TrxR1 inh = rat TrxR1 inhibition; O89049; recombinant rTrxR1, NADPH fluorescence consumption, selenite substrate; Potency, µM (series often up to 114 µM), without a hit: at the top dose activity change, negative = inhibition, most hits filed as inhibitors; actives 1% (n = 390,000); note: nearly all actives have a fitted effect of over 65% in size
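Rat TrxR1 (90 nM in the dispensed reagent) was pre-reduced with 400 uM NADPH for 5 min at room temperature, then incubated with compound for 15 min. After 400 uM selenite was added, NADPH fluorescence (Ex 340/Em 450 nm) was followed for 8 min.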
PLK1 PBD inh = PLK1 (human) polo-box domain binding inhibition; P53350; Plk1 PBD binding of FITC phosphopeptide, fluorescence polarization; Potency, µM, for inactives: max response, negative = inhibition, actives largely listed as inhibitors; actives 2.8% (n = 360,000); AID 720504; note: series mostly up to about 57 µM; nearly all actives have a fitted effect of over 65% in size
Target sequence (P53350 whole entry, looked up, the tested form may be a part): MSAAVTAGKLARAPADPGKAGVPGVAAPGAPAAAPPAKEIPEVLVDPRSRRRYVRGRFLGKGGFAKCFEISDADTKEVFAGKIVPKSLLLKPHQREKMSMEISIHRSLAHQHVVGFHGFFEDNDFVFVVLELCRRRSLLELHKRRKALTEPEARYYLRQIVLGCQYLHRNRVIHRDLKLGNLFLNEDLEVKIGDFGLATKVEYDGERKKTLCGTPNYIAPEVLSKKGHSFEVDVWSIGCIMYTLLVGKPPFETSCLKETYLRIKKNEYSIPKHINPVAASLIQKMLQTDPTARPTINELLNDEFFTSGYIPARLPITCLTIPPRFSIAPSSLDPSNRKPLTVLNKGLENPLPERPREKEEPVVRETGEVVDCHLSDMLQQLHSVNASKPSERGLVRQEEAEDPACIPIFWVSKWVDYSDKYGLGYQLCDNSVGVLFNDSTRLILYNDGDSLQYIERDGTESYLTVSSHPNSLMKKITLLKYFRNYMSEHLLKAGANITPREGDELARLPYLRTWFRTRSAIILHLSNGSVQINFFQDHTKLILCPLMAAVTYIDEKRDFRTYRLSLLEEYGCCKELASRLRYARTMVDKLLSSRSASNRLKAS
TrxR1 substrate = rat thioredoxin reductase 1 substrate activity; O89049; purified TrxR1 substrate turnover, NADPH consumption readout; AID 588456; actives 0.01% (n = 390,000); Potency, µM (doses to about 114 µM), for inactives: at the top dose activity change, negative = substrate turnover; note: nearly all actives have a fitted effect of over 50% in size
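Rat TrxR1, dispensed at 90 nM, was prereduced with 400 uM NADPH (final) for 5 min at ~22 deg C, then incubated with compound 15 min before 400 uM selenite. A first-read NADPH fluorescence drop versus no-compound background flagged substrates.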
VDR inh = inhibitors of human vitamin D receptor; VDR-SRC2-3 peptide fluorescence polarization, 2 h; actives 0.93% (n = 400,000); Potency, µM, inactives show max response, negative = inhibition, actives largely listed as inhibitors
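Inhibition of the VDR/SRC2-3 peptide interaction is quantified by fluorescence polarization. Compounds (23 nl, pintool) incubate with the reagents for 2 hours at ambient room temperature.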
Starred values were filed as active, the others as inactive; i = inactive; ? = inconclusive; . = no result shown; ! = not confirmed by another sample; [ ] = dose if it differs, or a comment. Calls come from the whole dose curve; as a rule, active = well fitted curve in the direction sought with a large enough effect; inconclusive = small, poorly fitted or top-dose-only effect, or another doubt; inactive = no such curve, though single readings can be large; an effect the other way counts as inactive or inconclusive. Unless noted, % is set by controls: 0 for no effect and ±100 for the full control effect; potency is the fitted concentration of half-maximal effect.

SMILES	mIDH1 inhibitor	Sfp PPTase inh	TrxR1 inh	PLK1 PBD inh	TrxR1 substrate	VDR inh
CC1=C(C(=O)O)N2C(=O)C(NC(=O)c3nn(C)cc3[N+](=O)[O-])C2SC1 (stereo not given)	-2%	4µM*	-14%	34µM*	5%	?
C=C(C)[C@]12C[C@@H](C)[C@@]34O[C@](Cc5ccccc5)(O[C@@H]1[C@@H]3C=C(COC(=O)Cc1ccc(O)c(OC)c1)C[C@]1(O)C(=O)C(C)=C[C@@H]41)O2	.	22%	.	.	.	-13%
O=c1[nH]cc(N(CCCl)CCCl)c(=O)[nH]1	.	?	.	.	.	18µM*
Nc1ncnc2c1ncn2[C@@H]1O[C@H](COP(=O)(O)OP(=O)(O)OP(=O)(O)O)[C@H]2OC3(O[C@H]21)C([N+](=O)[O-])=CC(=[N+]([O-])[O-])C=C3[N+](=O)[O-] (stereo not given in full)	.	8.9µM*	.	.	.	?
O=C1c2ccccc2C(=O)c2ccccc21	.	22%	.	.	.	5%
Nc1c(C(=O)NCc2ccco2)c2nc3ccccc3nc2n1Cc1ccc(F)cc1	-7%	-74%	-62%	27µM*	40%[57.1 µM]	-9%
CC(C)C[C@H]1C(=O)N2CCC[C@@H]2[C@]2(O)O[C@](NC(=O)[C@@H]3C=C4c5cccc6[nH]c(Br)c(c56)C[C@H]4N(C)C3)(C(C)C)C(=O)N12	.	7%	.	.	.	?
CC[C@H](Oc1ccc(Cl)cc1)C(=O)OC1C[C@H]2CC[C@@H](C1)N2C (stereo not given in full)	.	-1%	.	.	.	-2%
CC(C)(C)NC[C@H](O)c1cc(Cl)c(N)c(Cl)c1	.	5%	.	.	.	-2%
CC1=C(C(=O)O)N2C(=O)C(NC(=O)Cc3ccccc3)C2SC1 (stereo not given)	0%	10µM*	-1%	-7%	2%	29%
Cc1cccc(C(=O)O)c1O	.	?	.	.	.	7%
COc1ccc(C[C@H]2NC[C@H](O)[C@@H]2OC(C)=O)cc1	.	-9%	.	.	.	35µM*
O=C1C=Cc2ccccc2C1=O	.	2.8µM*	.	.	.	.
COc1ccc(CC2NC[C@H](O)[C@H]2OC(C)=O)cc1 (stereo not given in full)	.	10%	.	.	.	12%
CCCc1cc2c(n1Cc1ccco1)C(C)C1CN(C(=O)c3ccccc3)C(C)(C(=O)OC)C21 (stereo not given)	.	32µM*	.	.	.	.
CCC1(CC)C(=O)NC(=O)N(c2ccccc2)C1=O	-3%	.	6%	1%	4%	-5%
CC[C@@]1(O)C(=O)OCc2c1cc1n(c2=O)Cc2cc3c(O)cccc3nc2-1	.	?	.	.	.	10%
CCC1COC(Cn2cncn2)(c2ccc(Cl)cc2Cl)O1 (stereo not given)	.	-23%	.	.	.	-13%
S=C(S)N1CCCC1	-7%	5.6µM*	0%[57.1 µM]	?	3%[57.1 µM]	20µM*!
CCN1C[C@]2(C)CC[C@H](OC)[C@]34C5C[C@@H]6CC[C@@](O)(C5C(=O)O6)C(C13)[C@@H](OC(=O)c1ccccc1)C24	.	9%	.	.	.	3%
O=C1NC(=O)[C@]2(Cc3ccccc3N3CCN(c4ccccc4)CC32)C(=O)N1Cc1ccccc1 (stereo not given in full)	14%	-20%	?	-18%	-14%	?
O=C(N1CCCCCC1)N1CC1	0%	.	4%[57.1 µM]	-9%	9%[57.1 µM]	6%
O=C1NO[C@H]2[C@@H]1CN[C@@H]2C(=O)O	.	-2%	.	.	.	.
C=C1C(O)C2OC3(CCC(/C=C/C(C)C4CC(C)=CC5(OC(CC(C)(O)C(=O)O)CCC5O)O4)O3)CCC2OC1C(O)CC(C)C1OC2(CCCCO2)CCC1C (stereo not given)	.	11%	.	.	.	13%
COC(=O)CSc1nc2sc3c(c2c(=O)n1C1CCCCC1)CCN(C)C3	.	56µM*	.	.	.	.
SMILES	mIDH1 inhibitor	Sfp PPTase inh	TrxR1 inh	PLK1 PBD inh	TrxR1 substrate	VDR inh
NC(CCP(=O)(O)O)C(=O)O (stereo not given)	.	50µM*	16%[57.1 µM]	.	11%[57.1 µM]	0%
Cc1cc(OCc2nn[nH]n2)c2c3c(c(=O)oc2c1)CCC3	1%	17%	34%	-1%	441%	3%
O=C(O)c1ccccc1SSc1ccccc1C(=O)O	7%	?	37%	12µM*	3%	?
COc1c(C)cc(Br)cc1C(=O)Nc1ccc(-c2nc3ncccc3o2)cc1	7%	.	i	.	448%	-4%
CC(=O)Nc1ccc(C(=O)OCC(=O)Nc2ccc(Cl)cc2C(=O)c2ccccc2)cc1	?	-10%	2%	-8%	-6%	-5%
CCCc1cc2c(n1Cc1ccc(C)cc1)C(C)C1CN(C(=O)c3ccccc3)C(C)(C(=O)OC)C21 (stereo not given)	.	12%	.	.	.	.
CO[C@@H](C)[C@](O)(C(=O)OCC1=CCN2CC[C@@H](O)[C@H]12)C(C)C	.	14%	.	.	.	3%
CSCC[C@H](NC(=O)[C@H](Cc1ccccc1)NC(=O)CNC(=O)CNC(=O)[C@@H](N)Cc1ccc(O)cc1)C(=O)O	.	2%	.	.	.	-1%
CC(=O)OC1CC2C(C)(C)C(O)C=C[C@@]2(C)C2CC[C@]3(C)C(=CC(=O)OC3c3ccoc3)[C@]12C (stereo not given in full)	.	-6%	.	.	.	25µM*
CC(C)c1ccc(N=Nc2c(O)[nH]c(=O)[nH]c2=O)cc1	3%	2%	43%	-1%	8%	0%
CC1=CC2OC3CC4OC(=O)C=CC=CC(C(C)O)OCC(O)C(C)CC(=O)OCC2(CC1O)C4(C)C31CO1 (stereo not given)	0%	.	45µM*	-2%	1%	8%
C[C@@]12C(=O)OC(=O)[C@@]1(C)[C@@H]1CC[C@@H]2O1	.	?	.	.	.	-9%
C[CH2][Hg][S]c1ccccc1C(=O)O	-24%	16µM*	?	2.7µM*	8%	79µM*
c1ccc(CCN2CCCCC2)cc1	.	.	12%	.	9%	.
COc1ccc(CC2NCC(O)C2OC(C)=O)cc1 (stereo not given)	8%	-5%	25µM*	-13%	10%[57.1 µM]	-12%
COc1ccc(Cn2c(N)c(C(=O)NCc3ccco3)c3nc4ccccc4nc32)cc1	1%	45µM*	-26%	-9%	37%	-12%
CCOC(=O)C1CCN(/C=C2/C(=O)NC(=O)N(c3ccc(OCC)cc3)C2=O)CC1	-3%	-15%	0%	-13%	11%	3%
Cc1cc(=O)oc2c1c(C)nn2-c1nn[nH]n1	1%	2%	6%	11µM*	2%	?
Cn1cc(/C=C(\C(=O)O)C(C(=O)O)=C2CCCCC2)c2ccccc21	20%	2%	10%[11.4 µM]	15µM*	7%[57.1 µM]	?
COC(=O)C(O)(c1ccc(NC(=S)NC(=O)c2ccc(Cl)cc2Cl)c(C)c1)C(F)(F)F (stereo not given)	?	-27%	0%[57.1 µM]	21µM*	-1%[57.1 µM]	?

From PubChem
